The values that follow come from PubChem BioAssay (EPA / NIEHS).

A word on the AC50: it is the midpoint of the concentration-response curve, whichever way the signal moves.

Inconclusive results are not listed. Calls of active or inactive are those of the source. The calls were made as follows: active = hit-call score of the fitted dose curve at least 0.9, where 1 is the maximum; inconclusive = response in the unintended direction; inactive = score below 0.9.

The target of experiment [1] is human Sirtuin 1 (SIRT1), SIRT1 (gene 23411) (UniProt Q96EB6). The experiment is described as follows: NVS_ENZ_hSIRT1: NovaScreen (NVS) Enzymatic Assay for human Sirtuin 1 (SIRT1) (AID 2283219). In short, it runs like this: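 Cell-free recombinant SIRT1 with a fluorescent substrate; substrate and product separated by electrophoretic mobility shift and read by fluorescence intensity, 1 h after dosing. Primary screen at 25 uM in duplicate; hits re-run in concentration-response up to 50 uM, relative to DMSO.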

Experiment [2] has as its target human Sirtuin 2 (SIRT2), SIRT2 (gene 22933) (UniProt Q8IXJ6). The experiment is described as follows: NVS_ENZ_hSIRT2: NovaScreen (NVS) Enzymatic Assay for human Sirtuin 2 (SIRT2) (AID 2283217). A digest of the protocol:
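Single-point duplicate screen at 25 uM, then concentration-response (max 50 uM) for chemicals passing threshold. Enzyme activity of recombinant human SIRT2 measured after 1 hr by fluorescence with mobility-shift separation of product; DMSO baseline.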

Experiment [3] has as its target human Rho Associated Coiled-coil Containing Protein Kinase 1 (ROCK1), ROCK1 (gene 6093) (UniProt Q13464). The experiment is described as follows: NVS_ENZ_hROCK1: NovaScreen (NVS) Enzymatic Assay for human Rho Associated Coiled-coil Containing Protein Kinase 1 (ROCK1) (AID 2283214). In short, it runs like this:
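Compounds first run in duplicate at 25 uM against recombinant human ROCK1, then followed in concentration series. Kinase activity was read 1 h post-dosing by fluorescence with mobility-shift separation, as signal loss relative to DMSO.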

In experiment [4] the target is human Protein Tyrosine Phosphatase Receptor Type M (PTPRM), PTPRM (gene 5797) (UniProt P28827). The experiment is described as follows: NVS_ENZ_hPTPRM: NovaScreen (NVS) Enzymatic Assay for human Protein Tyrosine Phosphatase Receptor Type M (PTPRM) (AID 2283215). A digest of the protocol:
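Read-out is fluorescence after electrophoretic separation of substrate and product, taken 1.33 h post-dosing with recombinant enzyme. Compounds screened at 25 uM in duplicate, then concentration series for actives; activity as signal loss relative to DMSO.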

The subject of experiment [5] is bovine Histamine 1 Receptor (H1), gene 281231. The experiment is described as follows: NVS_GPCR_bH1: NovaScreen (NVS) G Protein-Coupled Receptor Assay for bovine Histamine 1 Receptor (H1) (AID 2283246). In short, it runs like this: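 Hits from a 25 uM duplicate primary screen were retested in concentration series (top 50 uM); binding measured as scintillation-counted displacement of radioligand from bovine cerebellar membranes after 1 h, normalised to DMSO.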

Experiment [6] has as its target human Tropomyosin Receptor Kinase A (TRKA), NTRK1 (gene 4914) (UniProt P04629). The experiment is described as follows: NVS_ENZ_hTrkA: NovaScreen (NVS) Enzymatic Assay for human Tropomyosin Receptor Kinase A (TRKA) (AID 2283224). In short, it runs like this:
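Compounds were screened at 25 uM in duplicate, then concentration series to a 50 uM top for those meeting threshold (e.g. 30% inhibition). Enzyme was recombinant human TrkA, incubated 1 h. Product formation was quantified by fluorescence after mobility-shift separation.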

Experiment [7] deals with human Vascular Endothelial Growth Factor Receptor 1 (VEGFR1), FLT1 (gene 2321) (UniProt P17948). The experiment is described as follows: NVS_ENZ_hVEGFR1: NovaScreen (NVS) Enzymatic Assay for human Vascular Endothelial Growth Factor Receptor 1 (VEGFR1) (AID 2283226). In short, it runs like this:
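Kinase activity of recombinant human VEGFR1 was read by fluorescence after electrophoretic separation of product from substrate, 1 h post-dosing; initial duplicate single-point testing at 25 uM, followed by concentration-series follow-up, with DMSO as baseline.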

The target of experiment [8] is human Vascular Endothelial Growth Factor Receptor 2 (VEGFR2), KDR (gene 3791) (UniProt P35968). The experiment is described as follows: NVS_ENZ_hVEGFR2: NovaScreen (NVS) Enzymatic Assay for human Vascular Endothelial Growth Factor Receptor 2 (VEGFR2) (AID 2283230). In short, it runs like this:
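Cell-free recombinant VEGFR2 kinase, fluorescent substrate with electrophoretic mobility-shift separation; read 1 h after dosing. Screened at 25 uM in duplicate, hits to concentration-response up to 50 uM; loss-of-signal versus DMSO.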

In experiment [9] the target is sheep Cyclooxygenase-1 (Cox1), PTGS1 (gene 443551) (UniProt P05979). The experiment is described as follows: NVS_ENZ_oCOX1: NovaScreen (NVS) Enzymatic Assay for sheep Cyclooxygenase-1 (Cox1) (AID 2283239).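 Also: actives reduce cyclooxygenase activity so potencies are for inhibitors.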 A digest of the protocol: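 Ovine seminal vesicle extract; absorbance (colorimetric) enzyme read-out at 0.66 h post-dose. Primary: single conc 25 uM, duplicate. Follow-up: concentration series on actives. Activity = signal loss vs DMSO baseline.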

Experiment [10] deals with bovine Dopamine Receptor (DR), Non-selective Binding, DRD1 (gene 281125) (UniProt Q95136). The experiment is described as follows: NVS_GPCR_bDR_NonSelective: NovaScreen (NVS) G Protein-Coupled Receptor Assay for bovine Dopamine Receptor (DR), Non-selective Binding (AID 2283241). In short, it runs like this:
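Filter-based radioligand binding with bovine striatal membrane, incubated 1 h; DMSO as negative baseline. Initial duplicate single-point test at 25 uM preceded concentration series for actives.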

The target in experiment [11] is Adenosine receptor A1 (Bos taurus) (UniProt P28190). The experiment is described as follows: NVS_GPCR_bAdoR_NonSelective: NovaScreen (NVS) G Protein-Coupled Receptor Assay for bovine Adenosine Receptor (AdoR), Non-selective Binding (AID 2283244). In short, it runs like this: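 Cell-free binding with membranes from bovine striatum: radioligand displaced by test chemical, read after 1 h by filtration and scintillation. Single-point 25 uM duplicate primary, 50 uM top concentration in follow-up curves, DMSO baseline.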

Experiment [12] deals with rat Constitutive Nitric Oxide Synthase (CNOS), Nos1 (gene 24598) (UniProt P29476). The experiment is described as follows: NVS_ENZ_rCNOS: NovaScreen (NVS) Enzymatic Assay for rat Constitutive Nitric Oxide Synthase (CNOS) (AID 2283236). A digest of the protocol:
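Single 25 uM duplicate screen, then concentration series to 50 uM for chemicals meeting threshold. Rat brain membrane-derived CNOS activity detected radiometrically by filtration and scintillation counting, 1 h after compound addition; DMSO as baseline.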

The target in experiment [13] is rabbit Imidazoline 2 Central (I2C), CKB (gene 100009085) (UniProt P00567). The experiment is described as follows: NVS_ENZ_rabI2C: NovaScreen (NVS) Enzymatic Assay for rabbit Imidazoline 2 Central (I2C) (AID 2283228). In short, it runs like this: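 Rabbit brain membranes, cell-free; readout by filter-based scintillation counting 1.5 hours after dosing, loss of signal vs DMSO. Initial duplicate test at 25 uM, then concentration-response with 50 uM top concentration.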

In experiment [14] the test system is bovine Angiotensin II Receptor Type 2 (AT2), gene 407157. The experiment is described as follows: NVS_GPCR_bAT2: NovaScreen (NVS) G Protein-Coupled Receptor Assay for bovine Angiotensin II Receptor Type 2 (AT2) (AID 2283240). In short, it runs like this: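 Radioligand displacement on bovine cerebellar membranes, 1 hour incubation, filter-based scintillation counting; loss of signal vs DMSO. Duplicate single-point screen at 25 uM, then concentration-response to 50 uM maximum.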

In experiment [15] the target is sheep Cyclooxygenase-2 (Cox2), PTGS2 (gene 443460) (UniProt P79208). The experiment is described as follows: NVS_ENZ_oCOX2: NovaScreen (NVS) Enzymatic Assay for sheep Cyclooxygenase-2 (Cox2) (AID 2283231). A digest of the protocol: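 Ovine placental enzyme, cell-free; chemical added, 0.66 h, absorbance (colorimetric). Screen 25 uM in duplicate; ≥threshold hits titrated, top 50 uM. Inhibition = signal loss vs DMSO.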

Experiment [16] can be described thus: NVS_GPCR_bNPY_NonSelective: NovaScreen (NVS) G Protein-Coupled Receptor Assay for bovine Neuropeptide Y (NPY) Receptor, Non-selective Binding (AID 2283245). A digest of the protocol:
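Displacement of radioligand from bovine hippocampal membrane receptors, read by filtration and scintillation counting after 1 hour. Concentration-response to a top of 50 uM followed a 25 uM duplicate primary screen. Loss of signal versus DMSO.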

Experiment [17] concerns the target human Vascular Endothelial Growth Factor Receptor 3 (VEGFR3), FLT4 (gene 2324) (UniProt P35916). The experiment is described as follows: NVS_ENZ_hVEGFR3: NovaScreen (NVS) Enzymatic Assay for human Vascular Endothelial Growth Factor Receptor 3 (VEGFR3) (AID 2283229). In short, it runs like this:
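Chemicals first run in duplicate at 25 uM, with actives re-tested in concentration series to a top of 50 uM. Recombinant VEGFR3 activity measured after 1 h via fluorescence with mobility-shift product separation; inhibition fitted relative to DMSO.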

Experiment [18] concerns the target rat Catechol-O-Methyl Transferase (COMT), Comt (gene 24267) (UniProt P22734). The experiment is described as follows: NVS_ENZ_rCOMT: NovaScreen (NVS) Enzymatic Assay for rat Catechol-O-Methyl Transferase (COMT) (AID 2283235). In short, it runs like this:
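Rat dorsal striatum extract served as COMT source; product quantified by HPLC/spectrophotometry, read at 0 h after dosing. Primary single-concentration screen at 25 uM, followed by concentration series to a 50 uM maximum.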

sheep Cyclooxygenase-2 (Cox2), PTGS2 (gene 443460), sequence (P79208 whole entry, looked up): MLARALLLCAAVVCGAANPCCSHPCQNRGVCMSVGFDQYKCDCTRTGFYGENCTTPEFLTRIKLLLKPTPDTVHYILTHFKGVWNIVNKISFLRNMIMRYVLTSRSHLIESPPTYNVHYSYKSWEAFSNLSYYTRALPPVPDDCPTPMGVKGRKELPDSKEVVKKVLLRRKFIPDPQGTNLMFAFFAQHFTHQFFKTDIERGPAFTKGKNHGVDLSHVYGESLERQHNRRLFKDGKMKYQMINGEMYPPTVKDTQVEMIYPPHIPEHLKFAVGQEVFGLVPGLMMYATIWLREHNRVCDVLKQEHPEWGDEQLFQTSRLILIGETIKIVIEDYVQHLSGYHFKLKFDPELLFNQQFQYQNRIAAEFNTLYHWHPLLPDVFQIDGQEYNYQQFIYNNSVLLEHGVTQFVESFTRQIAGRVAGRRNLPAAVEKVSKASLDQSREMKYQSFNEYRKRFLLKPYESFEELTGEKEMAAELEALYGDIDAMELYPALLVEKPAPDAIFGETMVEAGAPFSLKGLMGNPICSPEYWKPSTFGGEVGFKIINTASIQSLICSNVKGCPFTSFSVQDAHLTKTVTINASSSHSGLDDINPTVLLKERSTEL
human Vascular Endothelial Growth Factor Receptor 3 (VEGFR3), FLT4 (gene 2324), sequence (P35916 whole entry, looked up): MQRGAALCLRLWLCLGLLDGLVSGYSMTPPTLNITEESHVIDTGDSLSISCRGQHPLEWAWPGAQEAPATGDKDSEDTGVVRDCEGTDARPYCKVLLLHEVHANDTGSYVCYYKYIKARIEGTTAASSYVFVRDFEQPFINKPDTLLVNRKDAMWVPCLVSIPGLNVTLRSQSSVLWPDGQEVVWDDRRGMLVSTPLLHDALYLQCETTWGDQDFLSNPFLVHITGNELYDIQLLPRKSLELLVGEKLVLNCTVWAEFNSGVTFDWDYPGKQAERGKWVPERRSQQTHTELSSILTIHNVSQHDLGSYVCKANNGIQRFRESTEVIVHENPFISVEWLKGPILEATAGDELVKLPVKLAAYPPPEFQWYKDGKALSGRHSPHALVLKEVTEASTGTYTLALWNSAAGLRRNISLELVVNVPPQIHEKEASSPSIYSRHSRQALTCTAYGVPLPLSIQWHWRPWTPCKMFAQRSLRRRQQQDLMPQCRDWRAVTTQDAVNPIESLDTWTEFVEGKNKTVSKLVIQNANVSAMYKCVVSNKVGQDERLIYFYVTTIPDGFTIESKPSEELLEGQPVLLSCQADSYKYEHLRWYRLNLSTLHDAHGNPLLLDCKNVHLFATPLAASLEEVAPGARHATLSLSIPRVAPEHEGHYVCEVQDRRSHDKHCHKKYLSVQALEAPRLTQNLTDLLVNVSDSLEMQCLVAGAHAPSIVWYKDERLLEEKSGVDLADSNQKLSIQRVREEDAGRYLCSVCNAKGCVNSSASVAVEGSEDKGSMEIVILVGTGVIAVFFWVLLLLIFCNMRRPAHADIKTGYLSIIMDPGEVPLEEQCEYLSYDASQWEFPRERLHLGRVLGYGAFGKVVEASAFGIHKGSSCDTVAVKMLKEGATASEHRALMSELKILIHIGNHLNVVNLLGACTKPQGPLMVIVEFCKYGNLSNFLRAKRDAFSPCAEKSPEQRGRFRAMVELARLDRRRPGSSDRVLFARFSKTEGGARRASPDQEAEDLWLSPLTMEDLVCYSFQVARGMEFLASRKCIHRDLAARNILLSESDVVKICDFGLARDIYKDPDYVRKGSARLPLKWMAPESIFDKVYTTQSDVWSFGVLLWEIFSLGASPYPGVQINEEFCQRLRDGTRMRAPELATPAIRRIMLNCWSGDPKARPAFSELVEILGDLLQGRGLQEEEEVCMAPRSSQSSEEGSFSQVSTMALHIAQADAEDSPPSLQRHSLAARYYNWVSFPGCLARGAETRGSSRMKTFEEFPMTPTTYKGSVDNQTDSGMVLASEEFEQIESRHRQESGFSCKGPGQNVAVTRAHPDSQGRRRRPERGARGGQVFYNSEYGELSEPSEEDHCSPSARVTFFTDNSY
human Sirtuin 1 (SIRT1), SIRT1 (gene 23411), sequence (Q96EB6 whole entry, looked up): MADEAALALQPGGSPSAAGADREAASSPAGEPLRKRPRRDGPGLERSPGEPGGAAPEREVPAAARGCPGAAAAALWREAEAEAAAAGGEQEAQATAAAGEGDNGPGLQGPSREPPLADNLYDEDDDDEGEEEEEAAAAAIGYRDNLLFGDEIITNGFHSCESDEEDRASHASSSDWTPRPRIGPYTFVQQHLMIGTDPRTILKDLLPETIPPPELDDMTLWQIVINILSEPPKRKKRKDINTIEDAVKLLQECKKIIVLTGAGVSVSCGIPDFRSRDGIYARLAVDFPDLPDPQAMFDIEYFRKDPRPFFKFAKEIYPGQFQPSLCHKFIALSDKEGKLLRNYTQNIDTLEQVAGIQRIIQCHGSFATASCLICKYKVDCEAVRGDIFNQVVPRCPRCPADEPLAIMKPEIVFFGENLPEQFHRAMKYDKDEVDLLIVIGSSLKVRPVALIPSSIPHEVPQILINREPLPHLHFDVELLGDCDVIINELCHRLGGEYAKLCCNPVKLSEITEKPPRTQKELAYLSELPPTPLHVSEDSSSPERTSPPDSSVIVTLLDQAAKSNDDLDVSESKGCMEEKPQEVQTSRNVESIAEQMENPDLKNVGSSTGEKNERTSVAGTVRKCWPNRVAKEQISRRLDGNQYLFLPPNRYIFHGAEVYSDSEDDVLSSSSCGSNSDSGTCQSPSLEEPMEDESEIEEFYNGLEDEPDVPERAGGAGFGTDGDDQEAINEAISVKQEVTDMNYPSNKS
rabbit Imidazoline 2 Central (I2C), CKB (gene 100009085), sequence (P00567 whole entry, looked up): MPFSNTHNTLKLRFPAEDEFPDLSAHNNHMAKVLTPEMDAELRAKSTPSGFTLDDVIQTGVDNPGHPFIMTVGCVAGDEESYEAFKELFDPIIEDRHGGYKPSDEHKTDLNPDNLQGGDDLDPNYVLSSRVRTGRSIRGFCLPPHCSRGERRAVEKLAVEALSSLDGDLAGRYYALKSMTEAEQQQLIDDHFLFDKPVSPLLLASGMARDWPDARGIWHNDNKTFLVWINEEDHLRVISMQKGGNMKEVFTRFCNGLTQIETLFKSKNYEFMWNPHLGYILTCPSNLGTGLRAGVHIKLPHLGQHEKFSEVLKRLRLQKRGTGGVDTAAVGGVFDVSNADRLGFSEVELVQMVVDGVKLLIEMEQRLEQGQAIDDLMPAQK
sheep Cyclooxygenase-1 (Cox1), PTGS1 (gene 443551), sequence (P05979 whole entry, looked up): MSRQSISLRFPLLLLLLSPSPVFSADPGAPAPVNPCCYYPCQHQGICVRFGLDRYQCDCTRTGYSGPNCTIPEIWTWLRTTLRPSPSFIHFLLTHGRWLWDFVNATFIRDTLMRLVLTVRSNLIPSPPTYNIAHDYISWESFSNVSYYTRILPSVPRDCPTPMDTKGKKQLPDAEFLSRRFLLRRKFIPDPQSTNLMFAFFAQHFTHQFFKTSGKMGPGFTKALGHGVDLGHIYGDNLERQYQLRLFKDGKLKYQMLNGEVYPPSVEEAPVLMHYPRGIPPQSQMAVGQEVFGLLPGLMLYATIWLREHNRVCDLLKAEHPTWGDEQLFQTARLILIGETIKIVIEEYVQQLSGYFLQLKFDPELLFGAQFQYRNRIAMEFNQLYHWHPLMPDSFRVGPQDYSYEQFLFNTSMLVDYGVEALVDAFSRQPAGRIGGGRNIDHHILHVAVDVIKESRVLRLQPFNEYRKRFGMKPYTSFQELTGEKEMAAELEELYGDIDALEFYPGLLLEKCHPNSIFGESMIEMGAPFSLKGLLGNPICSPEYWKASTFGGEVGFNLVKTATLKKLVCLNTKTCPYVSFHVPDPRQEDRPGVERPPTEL
human Vascular Endothelial Growth Factor Receptor 2 (VEGFR2), KDR (gene 3791), sequence (P35968 whole entry, looked up): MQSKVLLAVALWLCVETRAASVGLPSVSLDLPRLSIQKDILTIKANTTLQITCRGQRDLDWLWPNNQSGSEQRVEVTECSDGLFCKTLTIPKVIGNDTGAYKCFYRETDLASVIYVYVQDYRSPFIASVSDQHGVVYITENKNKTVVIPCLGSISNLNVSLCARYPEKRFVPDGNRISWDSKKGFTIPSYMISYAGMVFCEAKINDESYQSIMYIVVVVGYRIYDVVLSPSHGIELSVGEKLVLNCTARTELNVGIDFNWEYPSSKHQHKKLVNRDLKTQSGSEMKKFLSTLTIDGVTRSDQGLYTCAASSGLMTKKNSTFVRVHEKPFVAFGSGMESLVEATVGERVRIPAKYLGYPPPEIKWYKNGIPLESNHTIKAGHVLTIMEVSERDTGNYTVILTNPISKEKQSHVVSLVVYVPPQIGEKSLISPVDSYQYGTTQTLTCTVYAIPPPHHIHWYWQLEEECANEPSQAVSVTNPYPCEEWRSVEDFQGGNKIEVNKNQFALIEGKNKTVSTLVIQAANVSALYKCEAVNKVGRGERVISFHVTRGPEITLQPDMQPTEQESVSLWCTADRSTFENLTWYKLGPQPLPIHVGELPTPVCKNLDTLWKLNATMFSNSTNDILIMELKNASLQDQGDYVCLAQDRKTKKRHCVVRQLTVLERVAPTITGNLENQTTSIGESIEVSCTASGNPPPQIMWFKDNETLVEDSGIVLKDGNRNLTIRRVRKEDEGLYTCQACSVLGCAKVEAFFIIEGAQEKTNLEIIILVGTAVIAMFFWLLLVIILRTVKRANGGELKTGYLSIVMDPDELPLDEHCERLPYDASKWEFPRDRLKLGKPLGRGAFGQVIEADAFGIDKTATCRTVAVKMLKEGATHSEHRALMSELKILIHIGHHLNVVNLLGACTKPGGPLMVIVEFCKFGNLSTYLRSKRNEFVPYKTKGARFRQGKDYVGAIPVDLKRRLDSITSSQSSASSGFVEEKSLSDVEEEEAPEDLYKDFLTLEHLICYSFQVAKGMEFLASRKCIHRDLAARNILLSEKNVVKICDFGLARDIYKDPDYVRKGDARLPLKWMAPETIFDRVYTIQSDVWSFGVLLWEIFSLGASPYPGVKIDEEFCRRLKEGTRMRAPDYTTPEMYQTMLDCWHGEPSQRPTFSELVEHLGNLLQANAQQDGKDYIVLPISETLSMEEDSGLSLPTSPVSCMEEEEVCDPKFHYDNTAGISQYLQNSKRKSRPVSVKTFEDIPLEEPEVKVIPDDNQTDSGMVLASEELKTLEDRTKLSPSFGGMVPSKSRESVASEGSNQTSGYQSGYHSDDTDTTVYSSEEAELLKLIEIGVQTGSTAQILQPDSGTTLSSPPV

For the compound `NC(N)=O`, in experiment [1], the call was inactive.

Consider `COCc1nnc(-c2ccc[n+]([O-])c2)n1-c1c(Cl)c(Cl)cc2[nH]c(=O)c(=O)[nH]c12`, for which the compound was classed as inactive in [2] and in experiment [1]. As for `CCCc1ccccc1`, the compound was classed as inactive in experiment [3]. In the case of `CCc1cccc(CC)c1N`, the outcome in experiment [1] was inactive. For the compound `NC(=O)N1c2ccccc2C=Cc2ccccc21`, the compound was called inactive in experiment [4] and in experiment [5].

With `Cc1nc(-c2ccccn2)ncc1C(=O)Nn1cc(C)c2cc(F)ccc21`, the compound was called inactive in experiment [4], in experiment [2], in [6], in experiment [7], in experiment [8] and in experiment [9]. For the compound `OCC(CO)(CO)CO`, the outcome in experiment [5] was inactive. In the case of `O=C(O)c1cccc(C(=O)O)c1`, the call in [9] was inactive. As for `COS(C)(=O)=O`, the outcome in experiment [10] was inactive. Regarding `OCCNCCO`, the outcome in experiment [8] was inactive. Consider `C=CCc1cc(S(=O)(=O)c2ccc(O)c(CC=C)c2)ccc1O`, for which the AC50 in [8] is 21.2 µM (active); in [9], 1.07 µM (active); in experiment [11], 16.7 µM (active). As for `O=C1CN(N=Cc2ccc([N+](=O)[O-])o2)C(=O)N1`, the call in [12] and in experiment [9] was inactive.

Regarding `O=C(N[C@H](CO)[C@H](O)c1ccc([N+](=O)[O-])cc1)C(Cl)Cl`, in experiment [9], the call was inactive. Turning to `c1ccc(C(O[C@@H]2CCCN(CCc3ccc4c(c3)OCO4)C2)c2ccccc2)cc1`, the AC50 in experiment [13] was 4.09 µM (active); in [10], 10.6 µM (active). Moreover, in experiment [14], the compound was called inactive.

On to `CCn1nc(C)c2c1C(=O)NCC(c1ccc(O)cc1)=N2`, for which the outcome in experiment [15] was inactive. With `OCc1ccccc1`, in [15], the AC50 is 12.3 µM (active). Take `COc1cc(C(C)C)c2c(c1)S(=O)(=O)N(COc1cc(=O)n3cccc(OCCN4CCCCC4)c3n1)C2=O`: the call in [13], in experiment [15] and in experiment [16] was inactive.

For the compound `OCc1c[nH]c2ccccc12`, in experiment [9], the AC50 is 25 µM (active). Turning to `O=S(=O)(O)c1ccc(N=Nc2c(O)ccc3cc(S(=O)(=O)O)ccc23)cc1`, the AC50 in experiment [12] is 25 µM (active). For the compound `CC[C@H](C)C(=O)O[C@H]1C[C@H](O)C=C2C=C[C@H](C)[C@H](CC[C@@H](O)C[C@@H](O)CC(=O)O)[C@H]21`, the result in experiment [17], in experiment [8], in experiment [18] and in experiment [9] was inactive. The AC50 in experiment [15] is 4.48 µM (active). Consider `CCCOc1ccc(S(=O)(=O)N2CCN(CC)CC2)cc1-c1nc2c(CC)n(Cc3ccccn3)nc2c(=O)[nH]1`, for which the result in [11] was inactive.

With `CCCCC(CC)C(=O)OCCOCCOCCOC(=O)C(CC)CCCC` (centres undefined), the call in experiment [13] and in experiment [17] was inactive. Further, in experiment [12], the AC50 was 5.94 µM (active).

Turning to `OCCOCCOCCO`, the compound was called inactive in [17]. For `Cc1ccc(S(=O)(=O)NC(=O)NN2CCCCCC2)cc1`, in experiment [8], the compound was called inactive. In the case of `CC(C)C(=O)Nc1ccc([N+](=O)[O-])c(C(F)(F)F)c1`, the compound was called inactive in [13] and in experiment [16]. With `CCCCCCCCN(C)C`, the result in experiment [13] and in [12] was inactive.

With `OC[C@H]1O[C@@H]2O[C@H]3[C@H](O)[C@@H](O)[C@@H](O[C@H]4[C@H](O)[C@@H](O)[C@@H](O[C@H]5[C@H](O)[C@@H](O)[C@@H](O[C@H]6[C@H](O)[C@@H](O)[C@@H](O[C@H]7[C@H](O)[C@@H](O)[C@@H](O[C@H]1[C@H](O)[C@H]2O)O[C@@H]7CO)O[C@@H]6CO)O[C@@H]5CO)O[C@@H]4CO)O[C@@H]3CO`, in [15], the AC50 was 3.51 µM (active). `CCCCCCCCCCCCCCO`: the result in experiment [8] was inactive. Also, in [12], the AC50 is 11.7 µM (active). Regarding `O=C(O)c1cccc(C[C@@H]2COc3ccc(OCc4nc5cc(F)ccc5s4)cc3[C@@H]2O)c1`, the compound was called inactive in [13] and in experiment [12]. Consider `CCCCCCCCCC`, for which the outcome in [5] was inactive.
